Test results published in PubChem BioAssay (Tox21).
Several values for one entry are separate records, joined by “and”; a condition that tells them apart may be missing. Identical values can stand only once. Inconclusive results are not listed. A number with no mark means an inactive call. Activity calls are given as the source filed them. The call rests on the fitted dose curve; in most records, active means well fitted inhibition curve with a large enough effect in the repeat runs; inconclusive means weak or mixed curves; inactive means flat fitted curve, though single readings scatter.

These compounds were tested against Voltage-gated inwardly rectifying potassium channel KCNH2 (Homo sapiens) (UniProt Q12809) (assay: Human Ether-a-go-go-Related Gene (hERG) channel small molecule antagonists: fluorescence cell-based qHTS assay (AID 1671200; further: nearly all actives have a fitted effect of over 50% in size)). Details: hERG-U2OS cells, FluxOR thallium flux fluorescence; series mostly up to 76.8 µM; activity change, negative = inhibition: at the top concentration.
Description: National Center for Advancing Translational Sciences [NCATS]
U.S. Environmental Protection Agency [EPA]
National Institutes of Environmental Health Sciences [NIEHS]
National Toxicology Program [NTP]
U.S. Food and Drug Administration [FDA]
Mutations in the hERG channel cause Long QT (LQT) syndrome. LQT syndrome is a cardiac disorder which can cause ventricle arrhythmia and sudden death. Additionally, compounds which block the hERG channel can cause acquired LQT syndrome. Several FDA approved drugs have been removed from the market due to their hERG blocking activity. A cell-based hERG channel inhibition assay can be used to screen chemical compounds that inhibit hERG channel. This assay measures hERG channel activity using thallium ions as surrogate ions to measure potassium into the cells.
Tox21 Assay Protocol Summary:
hERG-U2OS cells were resuspended in culture medium and dispensed into 1536-well, black wall/clear-bottom plates at 1000cells/well/3uL using a Multidrop Combi dispenser (Thermo Fisher, Waltham, MA). After plates were incubated at 37 C overnight, 3 uL of Loading Buffer provided by FluxOR II Potassium Ion Channel Assay kit (Thermo, Carlsbad, CA) was added to each well. The assay plates were then incubated at room temperature in the dark for 1h. […] After the assay plates were incubated at room temperature for 10 min, 1 uL of Stimulus Buffer provided by FluxOR II Potassium Ion Channel Assay kit was added into each well and fluorescence intensity (480nm excitation/540nm emission) was continuously measured for 2 min at 1 second intervals using a Functional Drug Screening System (FDSS) 7000EX kinetic plate reader (Hamamatsu, Japan).
On the % scale 0 is the no-effect control and ±100 the full control effect; potency means the concentration at half of the fitted maximal effect.

Chain of Voltage-gated inwardly rectifying potassium channel KCNH2 (Homo sapiens) (Q12809 whole entry, looked up): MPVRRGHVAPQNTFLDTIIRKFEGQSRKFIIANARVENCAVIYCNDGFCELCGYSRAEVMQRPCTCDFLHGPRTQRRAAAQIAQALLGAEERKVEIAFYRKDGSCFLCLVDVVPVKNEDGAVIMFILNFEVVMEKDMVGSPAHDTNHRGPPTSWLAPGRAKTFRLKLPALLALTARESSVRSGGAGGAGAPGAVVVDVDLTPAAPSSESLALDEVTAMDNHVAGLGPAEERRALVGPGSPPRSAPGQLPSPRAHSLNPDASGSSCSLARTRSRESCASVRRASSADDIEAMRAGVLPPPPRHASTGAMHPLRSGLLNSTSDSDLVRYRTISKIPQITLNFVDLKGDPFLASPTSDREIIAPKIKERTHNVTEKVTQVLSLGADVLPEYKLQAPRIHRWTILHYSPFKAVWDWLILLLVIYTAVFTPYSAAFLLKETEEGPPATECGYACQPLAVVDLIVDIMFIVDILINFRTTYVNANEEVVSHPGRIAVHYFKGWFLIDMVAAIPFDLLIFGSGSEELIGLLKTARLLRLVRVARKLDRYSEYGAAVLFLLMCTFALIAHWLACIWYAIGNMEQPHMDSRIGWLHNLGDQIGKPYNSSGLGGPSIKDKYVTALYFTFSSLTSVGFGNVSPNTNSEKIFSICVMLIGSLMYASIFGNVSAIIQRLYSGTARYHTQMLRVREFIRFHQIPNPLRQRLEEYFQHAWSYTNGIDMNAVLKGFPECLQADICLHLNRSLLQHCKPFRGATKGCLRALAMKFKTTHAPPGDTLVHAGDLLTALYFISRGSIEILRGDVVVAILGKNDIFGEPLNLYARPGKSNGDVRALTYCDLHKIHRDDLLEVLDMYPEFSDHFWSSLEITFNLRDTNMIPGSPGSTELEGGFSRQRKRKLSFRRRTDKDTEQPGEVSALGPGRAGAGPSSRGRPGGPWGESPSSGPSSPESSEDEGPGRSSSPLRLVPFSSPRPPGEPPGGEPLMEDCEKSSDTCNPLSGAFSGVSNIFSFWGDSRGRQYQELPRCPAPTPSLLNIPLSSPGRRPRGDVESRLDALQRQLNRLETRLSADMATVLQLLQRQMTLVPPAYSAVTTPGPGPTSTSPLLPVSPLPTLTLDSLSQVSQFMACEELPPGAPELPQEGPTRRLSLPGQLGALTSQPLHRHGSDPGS

Row | SMILES | activity change, negative = inhibition | Potency
1 | O=C(O)C(Cl)(Cl)Br | -1.9% | 
2 | COC1=CC(=O)O[C@@H](/C=C/c2ccc3c(c2)OCO3)C1 | -4.75% | 
3 | C[C@@H]1C[C@@H]([C@H](O)CC2CC(=O)NC(=O)C2)C(=O)[C@@H](C)C1 |  | inactive
4 | OCC1CO1 (stereo not given) |  | inactive
5 | Cc1nc2ccccc2c(=O)n1-c1ccccc1Cl | -1.11% | 
6 | CCC1(C2=NCCN2)Cc2ccccc2O1 (stereo not given) | 10.8% [at 35.3 µM] | 
7 | NP(N)(=O)NC(=O)c1ccc(F)cc1 | 4.19% [at 35.3 µM] | 
8 | CC(Oc1cccc(Cl)c1)C(=O)O (stereo not given) | -5.84% | 
9 | C#C[C@]1(O)CC[C@H]2[C@@H]3CCC4=CC(=O)CCC4=C3C=C[C@@]21CC | 0.367% [at 35.3 µM] | 
10 | O=C1NC(=O)C(=O)C(=O)N1 | 1.79% | 
11 | C[C@H](N)[C@H](O)c1ccc(O)c(O)c1 | 6.57% [at 35.3 µM] | 
12 | CCCBr | 0.951% | 
13 | CC(Oc1cc(Cl)c(Cl)cc1Cl)C(=O)O (stereo not given) | 2.31% | 
14 | C[C@H]1[C@@H]2Cc3ccc(O)cc3[C@@]1(C)CCN2C | -17.2% [at 200 µM] | 
15 | CCCCC1C(=O)NC(=O)N(C2CCCCC2)C1=O (stereo not given) | 2.87% [at 35.3 µM] | 
16 | COc1cc(CC#N)cc(OC)c1OC | 0.666% [at 35.3 µM] | 
17 | C[CH2][Hg][S]c1ccccc1C(=O)O | 0.373% [at 35.3 µM] | 
18 | C=CCc1ccc(OC(=O)Cc2ccccc2)c(OC)c1 | -17% | 
19 | C[C@H]1O[C@H](OC2[C@@H](O)[C@@H](O)C(O)[C@H](O)[C@H]2O)[C@@H](N)C[C@@H]1N=C(N)C(=O)O (stereo not given in full) | -0.39% | 
20 | c1ccc2c(c1)sc1ccccc12 | -17.4% | 

Row | SMILES | activity change, negative = inhibition | Potency
21 | CCOc1cccc(C2(N3CCN(c4ccccc4)CC3)CCC(C)CC2)c1 (stereo not given) | 4.55% | 
22 | CC(C)(C)NCC(O)c1cc(Cl)c(N)c(C(F)(F)F)c1 (stereo not given) | -1.1% [at 35.3 µM] | 
23 | O=S(=O)(c1ccccc1)c1ccccc1 | 3.51% | 
24 | CCC(C)(C)c1ccc(O)c(C(C)(C)CC)c1 | -10% | 
25 | CC(C)OC(=O)Cc1ccccc1 | -0.999% | 
26 | CC(Cc1ccccc1)NCc1ccccc1Cl (stereo not given) | -14.8% [at 35.3 µM] | 
27 | CCc1ccccc1N | 6.21% | 
28 | CN(C)c1ccc(N=O)cc1 |  | inactive
29 | c1ccc2c(c1)-c1cccc3cccc-2c13 |  | inactive
30 | O=C([O-])c1ccccn1.O=C([O-])c1ccccn1.O=C([O-])c1ccccn1.[Cr+3] | 0.0354% | 
31 | C=CC(=O)NC(C)(C)CC(C)=O | 2.52% | 
32 | CC(O)CN1CCN(CC(=O)[O-])CCN(CC(=O)[O-])CCN(CC(=O)[O-])CC1.[Gd+3] (stereo not given) | 8.92% [at 35.3 µM] | 
33 | COCc1cnc(C2=NC(C)(C(C)C)C(=O)N2)c(C(=O)O)c1 (stereo not given) | -0.115% | 
34 | O=C(Cc1ccccc1)OCCc1ccccc1 | -16.1% | 
35 | CCOP(=S)(OCC)Oc1ccc(S(C)=O)cc1 (stereo not given) | -1.05% | 
36 | CC(CC(C(N)=O)(c1ccccc1)c1ccccc1)N(C)C (stereo not given) | -20.3% [at 35.3 µM] | 
37 | CCCC[N+]1(C)[C@@H]2CC(OC(=O)[C@H](CO)c3ccccc3)C[C@H]1[C@@H]1O[C@@H]12 (stereo not given in full) | -0.521% [at 35.3 µM] | 
38 | CCCCCCCCCCCC[N+](C)(C)CCOc1ccccc1 |  | 776 nM (active) and 1.34 µM (active)
39 | CON(C)C(=O)Nc1ccc(Cl)cc1 | 1.65% | 
40 | CC(C)(C)c1ccc(CCOc2ncnc3ccccc23)cc1 | 3.65% | 
